Measured values published in PubChem BioAssay AID485364 (National Center for Advancing Translational Sciences (NCATS), 2010).
Hit rate of the full screen: of about 360,000 compounds, about 11,000 (3.1%) were called active. Where a call stands in place of a potency, no number is given. Roughly 4% stayed inconclusive and do not appear here. The call rests on the fitted dose curve; in most records, active means well fitted inhibition curve with a large enough effect; inconclusive means small, poorly fitted or top-dose-only effect; inactive means no such curve, though single readings can be large or run the other way. Many of the other results were omitted from the sample, so actives are more common in it than they were.

Biological target: Schistosoma mansoni thioredoxin glutathione reductase (TGR) (UniProt Q962Y6)
Assay: qHTS Assay for the Inhibitors of Schistosoma Mansoni Peroxiredoxins; further: nearly all actives have a fitted effect of over 60% in size
Conditions: purified TGR, DTNB reduction, TNB absorbance 405 nm; series mostly up to 114 µM
Excerpt: Schistosomiasis is a major neglected tropical disease that currently affects over 200 million. It is caused by different species of flatworms, such as Schistosoma mansoni. Over the last century, drugs to treat the disease have evolved from potassium antimonyl tartrate, artemisinin, oxamniquine, to praziquantel, with praziquantel remaining the universally-used single drug of choice over the past three decades. However, transmission rates have changed little with praziquantel, and there is evidence for the development of drug resistant parasites. Because there is currently no suitable alternative therapy available, there is an urgent need to identify new targets and drugs for schistosomiasis treatment. Thioredoxin glutathione reductase (TGR), one uniquely positioned S. mansoni enzyme, has been identified as a major component of the worms' distinct and compressed antioxidant "firewall". TGR is a multifunctional enzyme that catalyzes the interconversion between reduced and oxidized forms of both glutathione (GSH) and thioredoxins, thus making it an attractive new antiparasitic target. Recently, a quantitative high-throughput screen of the NIH Molecular Libraries Small Molecule Repository (MLSMR, ~71K at the time of the screen in 2007) was performed using an assay that targeted both TGR and peroxiredoxin2 (Prx2, an H2O2-reducing enzymatic component of the S. mansoni redox "firewall") by following the decrease of NADPH fluorescence. […] Additional mechanistic link between exogenous NO donation and parasitic injury for the oxadiazole-2-oxide class of compounds was also expanded and better defined. Although the screen addressed both TGR and Prx2, the assay required post-screen target deconvolution for further characterization of the actives. In addition, the fluorescence assay was also subject to fluorescence interference from compound library members. We have developed a 1536-well-based kinetic HTS assay to address TGR alone. The assay followed the reduction of 5, 5'-dithiobis (2-nitrobenzoic acid) (DTNB) (Ellman's reagent) by NADPH and measured the increase in absorbance at 412 nm of the reaction product, TNB. […] This assay format can be used to screen the current MLSMR collection (with >300K compounds available) to find novel TGR inhibitors. Furoxan is a good choice to serve as a positive control in the primary HTS assay.
Three microliters of reagents (100 uM NADPH and 20 nM TGR or 100 uM NADPH as no-enzyme control) were dispensed into 1,536-well black clear-bottomed plates. Compounds (23 nL) were transferred via Kalypsys pin tool equipped with 1536-pin array (10 nL slotted pins, V&P Scientific, San Diego, CA). The plates were then be incubated for 15 min at room temperature, and 1 uL aliquot of 500 uM NADPH were added, immediately followed by a 1 uL aliquot of 15 mM DTNB to start the reaction. The plate was transferred to a ViewLux high-throughput CCD imager (Perkin-Elmer, Wellesley, MA) where kinetic measurements of the TNB absorbance were acquired using a 405 excitation filter. Throughout the screen, reagent bottles and all liquid lines were made light-tight to minimize reagent degradation. All screening operations were performed on a fully integrated robotic system (Kalypsys, San Diego, CA) containing one RX-130 and two RX-90 anthropomorphic robotic arms (Staubli, Duncan, SC). Library plates were screened starting from the lowest and proceeding to the highest concentration, and a "double-dipping" step of the highest concentration was required to access higher concentrations of compounds. Vehicle-only plates, with DMSO being pin-transferred to the entire column 5-48 compound area, were inserted uniformly at the beginning and the end of each library in order to monitor for and record any shifts in the background, which can be affected by reagent dispensers or loss in enzyme activity overtime. […]
Potency means the concentration at half of the fitted maximal effect.

SMILES	Potency	activity change, negative = inhibition
CCCc1nn2c(=O)cc(COC(=O)c3ccc(NC(=O)C(C)Oc4ccccc4)cc3)nc2s1 (centres undefined)	inactive	–
CC(C)CNC(=S)NC(=O)c1ccc(Cl)cc1	50.1 µM (active)	–
O=C(Cn1ncn2nc(-c3cccs3)cc2c1=O)NCc1cccc(Br)c1	inactive	–
CC(=O)Nc1ccc(CN2CCN(Cc3ccc(F)c(F)c3)C(CCO)C2)cc1 (centres undefined)	20 µM (active)	–
CCOC(=O)c1cccc(NC(=O)C(Cc2ccccc2)NS(=O)(=O)c2cccc3nsnc23)c1 (centres undefined)	inactive	–
COc1cccc(C(=O)NC2(C(F)(F)F)C(=O)Nc3c2c(=O)[nH]c(=O)n3-c2ccc(C)cc2)c1 (centres undefined)	inactive	–
O=C(Cn1cnc2c(oc3ccccc32)c1=O)Nc1ccc(OC(F)(F)F)cc1	inactive	–
NS(=O)(=O)c1ccc(NC(=S)Nc2ccc(Br)c(Cl)c2)cc1	inactive	–
CCN1C(=O)c2ccccc2Sc2ccc(NC(=O)Cc3ccc(OC)cc3)cc21	inactive	–
CCc1ccc(NC(=O)C2CCCN2S(=O)(=O)c2ccc3nc(-c4ccccc4)[nH]c3c2)cc1 (centres undefined)	inactive	–
COc1ccc2c(C(=O)c3ccc(C)cc3)n(CCC(N)=O)[n+]([O-])c2c1	inactive	–
O=C(Nc1ccccc1N1CCCCC1)c1ccc2nccnc2c1	79.4 µM (active)	–
Cc1ccccc1NC(=O)c1cc2c([nH]c1=O)CC(C)(C)CC2=O	inactive	–
O=[N+]([O-])c1cc(S(=O)(=O)N2CCCC2)ccc1NN=C1CCCC1	inactive	–
COc1cccc(NC(=O)N2CCCC2C(=O)NC2CCCCC2)c1 (centres undefined)	inactive	–
COc1ccc(-c2c(C)c3ccc(O)c(CN4CCN(C)CC4)c3oc2=O)cc1OC	inactive	–
Cc1ccc(S(=O)(=O)n2nc(-c3ccc(Cl)cc3)nc2NCc2ccccc2)cc1	inactive	–
O=C(CSc1ccc(-c2ccco2)nn1)Nc1cccc(F)c1	10 µM (active)	–
CCCCN(C(=O)/C=C/c1ccco1)c1c(N)n(CC(C)C)c(=O)[nH]c1=O	44.7 µM (active)	–
COc1cc2c(cc1OC)C(COc1ccc(F)cc1)N(C(=O)c1ccccc1F)CC2 (centres undefined)	inactive	–
NS(=O)(=O)c1ccc(NC(=O)COc2ccc(S(=O)(=O)NC3CCCCC3)cc2)cc1	inactive	–
CCCCNC(=O)C1CCCN(c2nnc(C)c3c(C)n(-c4ccc(Cl)cc4)nc23)C1 (centres undefined)	inactive	–
Cc1ccccc1NC(=O)c1c(NC(=O)c2ccccc2F)sc2c1CCC(C)C2 (centres undefined)	inactive	–
Cc1ccc(-c2onc(C)c2C)cc1S(=O)(=O)Nc1ccccn1	inactive	–
CC1CCCN(S(=O)(=O)c2ccc(-c3ccc(=O)[nH]n3)o2)C1 (centres undefined)	28.2 µM (active)	–

SMILES	Potency	activity change, negative = inhibition
O=C(CSc1nnc(CNC(=O)c2ccccc2)n1-c1ccc(F)cc1)Nc1ccccc1F	inactive	–
COc1ccc(-c2onc(C)c2C)cc1S(=O)(=O)NCCc1ccccc1	inactive	–
COc1ccc(C2=NC(c3ccncc3)=Nc3ccc(Br)cc3N2)cc1	inactive	–
Cc1[nH]c2ccccc2c1C(c1ccccc1)c1cccs1 (centres undefined)	inactive	–
Cc1cc2c(cc1C)C(c1cccc(OC(C)C)c1)CC(=O)N2 (centres undefined)	inactive	–
Cc1ccccc1-c1nc(CS(=O)(=O)CC(=O)N2CCc3ccccc3C2)c(C)o1	3.55 µM (active)	–
COc1ccccc1Nc1c2c(nc3ccc(NC(=O)/C=C/c4cc(OC)c(OC)c(OC)c4)cc13)CCCC2	inactive	–
COC(=O)c1nc(NC(=O)c2ccc(C(C)(C)C)cc2)n[nH]1	inactive	–
Cc1ccc(Nc2nc3ccccc3nc2-n2nc(C)cc2C)c(Cl)c1	inactive	–
O=c1c2cccnc2n(Cc2cccc(F)c2)c(=O)n1Cc1ccccc1Cl	inactive	–
Cc1ccc(C(=O)Cc2nnc(C)s2)cc1	10 µM (active)	–
CCOC(=O)c1oc2c(CN3CCN(CCO)CC3)c(O)c(CC)cc2c(=O)c1-c1nc2ccccc2s1	inactive	–
O=[N+]([O-])c1ccc(C=Nc2ccc(Cl)cc2Cl)s1	25.1 µM (active)	–
N#Cc1c(N)n(CCOC(=O)c2ccc(Cl)cc2)c2nc3ccccc3nc12	inactive	–
C=CCSc1nnc(N2C(=O)C(O)=C(C(=O)c3ccco3)C2c2ccc(F)cc2)s1 (centres undefined)	14.1 µM (active)	–
COc1cc(OC)c(C2C=C(C(=O)O)Nc3ncnn32)cc1OC (centres undefined)	inactive	–
S=C(NCCc1ccccc1)NCC1CCCO1 (centres undefined)	inactive	–
O=C(COC(=O)c1cnc(Cl)c(Cl)c1)NCc1ccco1	inactive	–
Cc1ccc(NN=Nc2nc3c([nH]2)c(=O)n(C)c(=O)n3C)cc1	56.2 µM (active)	–
Cc1cc(NS(=O)(=O)c2ccc(NC(=O)c3cccnc3)cc2)nc(C)n1	inactive	–
CCCSc1ncc(Cl)c(C(=O)Nc2sc3c(c2C(=O)NCCOC)CCCC3)n1	inactive	–
CC1CC(C)CN(CC(=O)Nc2ccc(S(N)(=O)=O)cc2)C1 (centres undefined)	inactive	–
C#CCOCCOCCOCCNc1nc(N2CCN(C(=O)[C@H](Cc3ccc(O)cc3)n3cc(C(N)CC(C)C)nn3)CC2)nc(N2CCN(C(=O)[C@H](CCC(=O)O)n3cc(C(N)[C@H](C)CC)nn3)CC2)n1 (some centres undefined)	inactive	–
Cc1ccc(N2C(=O)C3C4C=CC(CC4)C3C2=O)cc1Cl (centres undefined)	25.1 µM (active)	–
O=C(CN1CCOCC1)N/N=C/c1ccc(-c2ccc(Br)cc2)o1	inactive	–

SMILES	Potency	activity change, negative = inhibition
Cc1cccc(C)c1NC(=O)CSc1nc2c([nH]1)c(=O)n(C)c(=O)n2C	inactive	–
CCS(=O)(=O)N1CCc2cc(C(=O)N3CCN(c4ccccc4OC)CC3)ccc21	inactive	–
COc1ccc(NC(=O)CCC(=O)Nc2cc(OC)c(NC(=O)c3ccco3)cc2OC)c(OC)c1	inactive	–
O=C1CSC2(C(=O)N(Cc3ccccc3)c3ccccc32)N1c1cccc(F)c1 (centres undefined)	inactive	–
Cc1cc(OCC(=O)Nc2ncn[nH]2)c(C)c(C)c1Br	inactive	–
O=C(CSc1ncc(CO)n1Cc1ccc(Cl)cc1)NCc1ccc(F)cc1	inactive	–
COc1ccc(C(=O)c2c3ccc([N+](=O)[O-])cc3[n+]([O-])n2CCCN)cc1	25.1 µM (active)	–
COc1ccc2c(c1)Cc1sc(NC(=O)c3ccccc3Br)nc1-2	inactive	–
O=C(NC(=S)Nc1ccccc1C(=O)O)c1ccc(-c2ccc(Br)cc2)o1	3.55 µM (active)	–
Cc1ccc2nc(N3C(=O)C(O)=C(C(=O)c4ccco4)C3c3cccc(O)c3)sc2c1 (centres undefined)	inactive	–
Cc1ccc(NC(=O)NC(C)c2c(-n3cccc3)sc(C)c2C)c(C)c1 (centres undefined)	inactive	–
CCOc1ccc(C2CC(=O)c3c([nH]c(C(=O)OCc4ccccc4)c3C)C2)cc1 (centres undefined)	inactive	–
COc1ccc(CNc2nc(-c3ccc(Cl)cc3)nn2S(=O)(=O)c2ccc(C)cc2)cc1	inactive	–
O=S(=O)(c1ccc(C2CCCCC2)cc1)N1CCN(c2ccc(Cl)c(Cl)c2)CC1	inactive	–
Cc1ccc(NS(=O)(=O)c2ccc(-c3ccc(=O)[nH]n3)o2)c(C)c1	inactive	–
CCOC(=O)NNC(=O)c1ccc(Cl)cc1	inactive	–
C#CCOCCOCCOCCNc1nc(N2CCN(C(=O)C(Cc3ccc(O)cc3)n3cc(C(N)CC(C)C)nn3)CC2)nc(N2CCN(C(=O)C(Cc3ccc(O)cc3)n3cc(C(N)C(C)CC)nn3)CC2)n1 (centres undefined)	inactive	–
Fc1ccc(C(Nc2ccc(Cl)c(C(F)(F)F)c2)c2nnc(-c3ccccc3)o2)cc1 (centres undefined)	inactive	–
CCOc1ccc(C(=O)CCN2CCOCC2)cc1	2.82 µM (active)	–
CCC1CCCCN1C(=S)Nc1ccc(C(C)=O)cc1 (centres undefined)	inactive	–
Cc1ccc2nc(COc3cccc(NC(=O)c4ccccc4Cl)c3)cc(=O)n2c1	inactive	–
CN(C)CCCn1c(N)c(C#N)c2nc(C#N)c(C#N)nc21	20 µM (active)	–
Fc1ccc(N2CCN(Cc3ccc4c(c3)OCO4)CC2)cc1	–	8.45% [at 11.4 µM] (inactive)
CCCCCC(O)(CCN1CCCCC1)c1ccccc1 (centres undefined)	31.6 µM (active)	–
Cc1cc(O)c(C(c2ccccc2)N2CCN(c3ccccc3F)CC2)c(=O)n1Cc1ccco1 (centres undefined)	3.16 µM (active)	–

SMILES	Potency	activity change, negative = inhibition
Cc1ccc(Oc2c(C(F)(F)F)oc3c(CN4CCCCC4)c(O)ccc3c2=O)cc1	inactive	–
CCOc1ccc(C(=O)c2cn(Cc3ccccc3OC)c3ccc(F)cc3c2=O)cc1	inactive	–
Cc1ccc2nc(NC(=O)c3nc(SCc4ccccc4F)ncc3Cl)sc2c1	inactive	–
CCOc1cccc2c1N[C@@H](c1ccc(C(=O)O)cc1)[C@H]1CC=C[C@@H]21	7.08 µM (active)	–
COC(=O)c1sccc1NC(=O)c1ccc(Cl)cc1	inactive	–
COC(=O)COc1ccc2c(c1C)O/C(=C\c1ccco1)C2=O	10 µM (active)	–
O=C(NCc1ccc2c(c1)CCN2C(=O)c1ccccc1)Nc1cc(F)ccc1F	inactive	–
COc1ccc(/C=C/C(=O)c2cc(Br)ccc(=O)c2O)cc1	15.8 µM (active)	–
O=C(CCn1ccc2cc(S(=O)(=O)N3CCCC3)ccc21)NCc1cccc(Cl)c1	inactive	–
Cn1c(=O)c2c(SCC(=O)N3CCc4ccccc43)nc(-c3ccc(Cl)cc3)nc2n(C)c1=O	inactive	–
COc1ccc(N2CCN(S(=O)(=O)CCNC(=O)C(c3ccccc3)c3ccccc3)CC2)cc1	inactive	–
O=C(c1ccc2c(c1)N(Cc1ccccc1)C(=O)c1ccccc1S2(=O)=O)N1CCCC1	inactive	–
COc1ccc(-c2nc(CS(=O)(=O)CC(=O)NCc3cccc(Br)c3)c(C)o2)cc1	inactive	–
CCCCN(C(=O)c1nn(C)c(=O)c2ccccc12)c1c(N)n(CCC)c(=O)[nH]c1=O	inactive	–
Cc1ccccc1NC(=S)NNC(=O)c1cccc(Br)c1	inactive	–
COc1cccc2c1CCC(NC(C)=O)C2=O (centres undefined)	inactive	–
CCOc1ccc(-c2cc3c(=O)n(CC(=O)NCc4ccc(OC)cc4)ccn3n2)cc1	inactive	–
CCn1cc2nc(SCc3ccccc3Cl)n(CCc3ccccc3)c(=O)c2n1	inactive	–
Cc1ccccc1-n1c(=O)c2ccccc2n(Cc2ccc(F)cc2)c1=O	inactive	–
COc1ccccc1CNC(=O)CS(=O)(=O)c1cccc2nsnc12	inactive	–
Cc1ccc(NC(=O)c2cccnc2C(=O)Nc2ccc(C)cc2)cc1	inactive	–
CC(C)c1ccc(C2C(C(=O)c3ccco3)=C(O)C(=O)N2CC2CCCO2)cc1 (centres undefined)	inactive	–
CCCN(CCC)CCCNC(=O)Cn1ncc2c3ccccc3n(Cc3ccccc3)c2c1=O	inactive	–
CCOC(=O)c1ccc(COC(=O)c2cc(=O)[nH]c3ccccc23)o1	inactive	–
